Results on eight molecules are retold here after PubChem BioAssay (NCI).

The structures appear in SMILES notation. This is part of a sample that, as a whole, favours compounds with a hit. Of some 83,000 tested, about 20% had one in any assay.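 Treatment: one concentration, 48 hours, 96-well format. Scoring: percent growth, with anything below 10 considered active.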 Unmarked numbers belong to inactive results. Activity calls are given as the source filed them.

Common to all, as to test: NCI-60 one-dose screen, 48 h (100 = growth as untreated, 0 = no growth, -100 = all killed)
Holding throughout (details): 10 µM unless noted

Test [1] relates to HCT-15 colon.
Test [2] deals with HT29 colon.
Test [3] concerns SNB-75 CNS.
Test [4] concerns SNB-19 CNS.
Test [5] deals with U251 CNS.
Test [6] relates to PC-3 prostate.
For test [7], the system named is SK-MEL-5 melanoma.
Test [8] deals with UACC-62 melanoma.
Test [9] has as its system LOX IMVI melanoma.
The subject of test [10] is SK-MEL-28 melanoma.
Test [11] concerns SK-MEL-2 melanoma.
Test [12] has as its system EKVX NSCLC.
In test [13] the test system is UO-31 renal.
Test [14] relates to TK-10 renal.
Test [15] has as its system ACHN renal.
Test [16] deals with CAKI-1 renal.
In test [17] the test system is CCRF-CEM leukemia.
Test [18] deals with MOLT-4 leukemia.
The test system of test [19] is A498 renal.
Test [20] has as its system SN12C renal.

Regarding `CCOC(=O)CCN(CC(C)C)C(=S)Nc1ccccc1`, the growth in [1] is 99.5%; in test [2] it was 105%; in test [3], 105%; in [4], 99.9%; in [5] it was 100%; in [6], 105%. The growth in test [7] was 102%; in test [8], 99.8%; in test [9], 105%; in test [10], 106%; in test [11], 102%; in test [12], 100%. Also, the growth was 94.4% in test [13]; 104% in [14]; 101% in [15]; 102% in test [16]; 118% in [17]; 100% in test [18].
Consider `CC(=O)[C@H]1CCC/C=C/[C@@H]2C[C@H](O)C[C@H]2[C@H](O)/C=C/C(=O)O1`, for which the growth in test [1] was 11.9%; in test [2] it was 4.12% (active); in test [3], 38.4%; in test [4], 28.6%; in [5], 20.5%; in [6], 27.6%. Further, the growth in test [7] is -94% (active); in test [8], 12.3%; in [9], -63% (active); in test [10], -16.6% (active); in test [11], -14.3% (active); in [12], 6.77% (active). Further, the growth in test [13] is 1.16% (active); in test [14], 30.8%; in [15] it was 5.56% (active); in test [16], -15.7% (active); in test [19], -42.8% (active); in test [17], 9.09% (active). Further, the growth in test [18] was -41.3% (active).
On to `COc1cc2c(c(O)c1Cl)C(=O)c1c(O)cc(C[C@H](C)O)cc1[C@H]2[C@H]1c2cc(C[C@H](C)O)cc(O)c2C(=O)c2c1cc(OC)c(Cl)c2O`, for which the growth in test [1] is 8.82% (active); in [2], 9.65% (active); in test [3], -3.83% (active); in test [4] it was 18%; in test [5], 8.26% (active); in test [6], 16.7%. Moreover, the growth in [7] was -65.7% (active); in test [8] it was 0.814% (active); in test [9], 7.32% (active); in test [10] it was 38.2%; in [12], 13.5%; in [20], 8.13% (active). In addition, the growth was 2.84% (active) in test [13]; 31.8% in test [14]; -5.77% (active) in test [15]; 8.67% (active) in test [16]; 18.6% in test [17]; 14.9% in test [18].
Turning to `COc1ccc2c(c1)oc1c(C)c3c(c(C)c12)C(=O)N(N)C3=O`, the growth in test [1] was 41.9%; in test [2], 6.15% (active); in test [3], -55.9% (active); in test [4] it was 46.2%; in test [5] it was 13.6%; in test [6], 54.1%. The growth in test [7] is 4.46% (active); in test [8] it was 43.6%; in test [9], 43.4%; in [10], 51%; in test [12], 49.1%; in [20], 38.7%. In addition, the growth is -45.8% (active) in [13]; -4.02% (active) in [14]; -23.7% (active) in test [15]; 34.2% in test [16]; -7.39% (active) in test [19]; 55.8% in [17]. Also, the growth in [18] was 17.4%.
`Nc1ccccc1NC(=O)c1ccc(-n2nc(-c3ccccc3)c3ccccc32)cc1`: the growth in test [1] is 76.7%; in [2], 88.4%; in [3], 38.4%; in test [4] it was 78.8%; in test [5] it was -85.6% (active); in [6], 58.6%. Further, the growth is 82.9% in test [7]; 77.5% in test [8]; 79.7% in test [9]; 99.7% in test [10]; 89.7% in [12]; 52.3% in [20]. Moreover, the growth in [13] is -62.7% (active); in test [14], 94.1%; in [15], 90.6%; in test [16] it was 73.4%; in test [19] it was 89.8%; in test [17], 9.38% (active). Also, the growth in test [18] is 4.66% (active).
Take `CCOC(=O)C1=C(C)NC(SCc2cc(=O)oc3ccc(F)cc23)=N[C@@H]1c1cccc2ccccc12`: the growth is 93% in [1]; 98.5% in test [2]; 98.8% in test [3]; 101% in [4]; 102% in test [5]; 87.8% in [6]. For the same molecule, the growth in test [7] was 99.9%; in [8], 86%; in test [9] it was 99.9%; in test [10], 109%; in test [12], 114%; in [20] it was 93.3%. Moreover, the growth in test [13] was 79.9%; in test [14] it was 105%; in [15] it was 91.9%; in test [16], 87.8%; in test [17], 102%; in test [18], 84.7%.
For the molecule `N#Cc1c(-c2cccc([N+](=O)[O-])c2)nc(SCC(=O)c2ccc(Cl)cc2)[nH]c1=O`, the growth in [1] was 103%; in [2] it was 105%; in test [3], 72.2%; in test [4] it was 92.8%; in test [5], 97.3%; in test [6], 100%. Moreover, the growth is 106% in test [7]; 93.6% in test [8]; 96% in test [9]; 107% in test [10]; 99.8% in test [12]; 96.9% in test [20]. For the same molecule, the growth was 80.6% in [13]; 102% in test [14]; 103% in test [15]; 88.8% in test [16]; 2.87% (active) in test [17].
With `CNC(=O)c1cncc(Cn2nc(C)c(NC(=O)c3ccc(COc4ccc(C(F)(F)F)cc4C)cc3)c2C)c1`, the growth is 74.7% in test [1]; 56.5% in [2]; 77.7% in test [3]; 56.6% in test [4]; 63.7% in [5]; 53.9% in test [6]. In addition, the growth in test [7] is 7.09% (active); in test [8], 64.7%; in test [9], 64.3%; in [10] it was 81.6%; in test [12] it was 46.5%; in test [20], 69.1%. In addition, the growth is 58.6% in test [13]; 61.9% in test [14]; 62% in [15]; 60% in test [16]; 69% in test [17]; 41.7% in [18].
